Reference: ChEMBL document CHEMBL3988442, “University of Dundee, Small-Polar-MMV Screening Library” (2021)
About 13,000 (27%) of roughly 48,000 compounds showed an effect of 50% or more. Some of the results follow.

system: Wolbachia pipientis; experiment: Anti-Wolbachia Cell-Based Screen; assay type: functional; parameters: scale not given: in the data most compounds retested in dose-response had high values; conditions: 5 µM

Going from CC(C)N1CC(c2ncc(-c3ccc4c(c3)OCCO4)[nH]2)CC1=O (configuration not stated) to Cc1ccc(NC(=O)N2CCOC(C)C2)cc1Cl (configuration not stated), the “Percent Effect” value rises from 5.292% to 8.105%.

Going from CC(C)CN1C(=O)CO[C@@H]2CN(C(=O)[C@H]3CCCO3)C[C@H]21 to CCc1nc(CN(C)C(=O)C2CCC(=O)N(CC3CCCCC3)C2)no1 (configuration not stated), the “Percent Effect” value falls from -3.768% to -15.94%.

Compared with CC(C)(O)CCc1ccc(C(=O)N2CCN(CCS(C)(=O)=O)CC2)cc1, CCCc1c(C(=O)N2CCN(c3ncccn3)CC2)cnn1C is higher in “Percent Effect” value: -13.16% for the first, -7.534% for the second.

Going from Cl.Cn1ncc2c1CCCC2NCc1cc(Br)cs1 (configuration not stated) to CC1(C)Cc2c(cnn2-c2ccccc2)C(NC2CCSCC2)C1 (configuration not stated), the “Percent Effect” value falls from 7.416% to 2.86%.

Compared with COc1ccc(NC(=O)Cn2nc(C)c(C)cc2=O)cc1Cl, Cc1cc(=O)n(CC(=O)Nc2ccc(Cl)cc2)nc1C is lower in “Percent Effect” value: -5.001% for the first, -24.72% for the second.

First: CCc1csc(CNCC(=O)Nc2ccc(Cl)c(C)c2)n1
Second: CCOC(=O)N1CC(C)=C(C)CN1C(=O)Nc1ccc(Cl)c(Cl)c1
The “Percent Effect” value of the first is lower: 20.64% for the first, 122.4% for the second.

First: COC(=O)N1CC(C)=C(C)CN1C(=O)Nc1ccc(Cl)cc1
Second: COC(=O)N1CC(C)=C(C)CN1C(=O)Nc1cccc(Cl)c1
The “Percent Effect” value of the first is lower: 87.33% for the first, 127.6% for the second.

Compared with CN1CC(Oc2ccccc2)=NC(SCC(=O)Nc2ccc(Cl)cc2)=N1, CN1CCC(Oc2ccc(NC(=O)c3ccccc3Br)cc2)CC1 is lower in “Percent Effect” value: 11.53% for the first, -1.249% for the second.

Compared with COC(=O)NCCCC(=O)NCC1(c2cccc(Cl)c2)CC1, COC(=O)NCCC(=O)NCC1(c2cccc(Cl)c2)CC1 is higher in “Percent Effect” value: -5.013% for the first, 6.503% for the second.

Compared with Cc1ccc(NC(=O)N2CCCC(O)(CO)CC2)cc1Cl (configuration not stated), Cc1ccc(C(=O)NCC2(O)CCOCC2)cc1F is higher in “Percent Effect” value: -14.19% for the first, -12.72% for the second.

First: COC(=O)N1CC(C)=C(C)CN1C(=O)Nc1ccc(Cl)c(Cl)c1
Second: Cc1c(C(C)NC(=O)Nc2ccc(F)c(F)c2)cnn1C (configuration not stated)
The “Percent Effect” value of the first is higher: 93.89% for the first, 0.41% for the second.

Going from COc1ccc(C2CCN(CCCC#N)CC2)cc1 to Cc1nc(C)n(CC2CN(CCCOc3ccccc3)CCO2)n1 (configuration not stated), the “Percent Effect” value rises from 4.999% to 117%.

Compared with CN(CCn1ccc2ccccc21)C(=O)CS(C)(=O)=O, CSCC(=O)N(C)Cc1noc(-c2ccccc2)n1 is higher in “Percent Effect” value: -3.366% for the first, 108.1% for the second.

Compared with CCC(NCc1cccc(Cl)c1)c1ccccc1OCC(=O)NC (configuration not stated), CC(=O)c1ccc(OCC(=O)NC(C)CCc2ccco2)cc1 (configuration not stated) is lower in “Percent Effect” value: -3.101% for the first, -8.021% for the second.

First: Cc1cnn(CC2CN(Cc3nc4ccccc4s3)CCO2)c1 (configuration not stated)
Second: c1ccc2sc(CN3CCOC(Cn4cncn4)C3)nc2c1 (configuration not stated)
The “Percent Effect” value of the first is higher: 112.2% for the first, -2.125% for the second.

Going from Cc1nc(C)n(CC2CN(CCCOc3ccccc3C)CCO2)n1 (configuration not stated) to Cc1nc(C)n(CC2CN(CCc3ccccn3)CCO2)n1 (configuration not stated), the “Percent Effect” value falls from -2.427% to -80.6%.

Going from Cc1cc(C)n(CC2CN(Cc3nc4ccccc4s3)CCO2)n1 (configuration not stated) to Cc1nc(C)n(CC2CN(Cc3nc4ccccc4s3)CCO2)n1 (configuration not stated), the “Percent Effect” value rises from 100.5% to 214.4%.

Going from c1ccc2sc(CN3CCOC(Cn4cccn4)C3)nc2c1 (configuration not stated) to Cc1cnc(CN2CCOC(Cn3nc(C)nc3C)C2)cn1 (configuration not stated), the “Percent Effect” value falls from 18.8% to 1.014%.

First: CCOc1cc(CNCCCn2ccnc2)cc(Cl)c1OC
Second: CCOCCCNCc1cc(O)c2cc(C)ccc2n1
The “Percent Effect” value of the first is higher: -2.323% for the first, -26.14% for the second.

First: COCCN1C[C@H]2[C@@H](C1)N(C(=O)c1cccs1)CC[C@H]2OC
Second: COCCN1C[C@H]2CN(C(=O)c3ccno3)CCN2C1=O
The “Percent Effect” value of the first is lower: -4.854% for the first, 3.514% for the second.

First: COc1ccccc1OC1(C(=O)O)CCN(c2ncnc(C)c2C)CC1
Second: COc1ccccc1CC(NC(=O)N1CCC[C@@H]1CO)C(C)C (some centres not stated)
The “Percent Effect” value of the first is lower: -46.26% for the first, -5.452% for the second.

Compared with N#CCCNC(=O)CSc1ccc(F)cc1F, CCS(=O)(=O)N1CCc2ccc(NC(=O)Nc3ccc(F)cc3F)cc21 is higher in “Percent Effect” value: -9.893% for the first, 3.435% for the second.

Compared with Cc1c(C2=NS(=O)(=O)N(C)C(C(=O)Nc3ccc(Br)cc3)=C2)cnn1C, Cc1nn(C)cc1C1=NS(=O)(=O)N(C)C(C(=O)Nc2ccc(Br)cc2)=C1 is higher in “Percent Effect” value: 158.8% for the first, 160.2% for the second.

Compared with Cc1nn(C)cc1C1=NS(=O)(=O)N(C)C(C(=O)Nc2ccc(Cl)cc2)=C1, CCS(=O)(=O)N1CCc2ccc(NC(=O)Nc3cccc(C)c3)cc21 is lower in “Percent Effect” value: 140.7% for the first, 127.7% for the second.

Compared with CNc1nc(CNC(=O)Nc2ccccc2-c2noc(C)n2)cs1, CN(C)C(=O)Cc1ccccc1NCc1noc(-c2ccccc2)n1 is higher in “Percent Effect” value: 2.213% for the first, 11.76% for the second.

Going from CN1CC(NC(=O)CCCc2cc(Cl)sc2Cl)CCC1=O (configuration not stated) to COc1cc(NC(=O)NC2CCCC2)ccc1N1CCOC1=O, the “Percent Effect” value rises from -9.281% to 8.686%.

Compared with O=C(NCCCNc1cccnc1)c1ccc2nccn2c1, O=C(NCCc1cccnc1)c1ccc2nccn2c1 is lower in “Percent Effect” value: 1.237% for the first, -5.38% for the second.

Going from O=C(NCCc1ccccc1)c1cn(CCNCc2cccnc2)nn1 to O=C(NCc1cccnc1)c1cn(CCc2ccccc2)nn1, the “Percent Effect” value rises from -1.891% to 77.17%.

Compared with O=C(NCc1cccnc1)c1ccc2nccn2c1, O=C(NCCCOc1cccnc1)c1cn(CCc2ccccc2)nn1 is lower in “Percent Effect” value: 107.5% for the first, -0.6541% for the second.

Compared with CN(C)c1cccc(C(=O)NCC2(O)CCOCC2)c1, CN(C)c1ccc(C(=O)NCC2(O)CCOCC2)cc1 is higher in “Percent Effect” value: -18.41% for the first, -16.02% for the second.

First: Cc1ccc(C(=O)NCC2(O)CCOCC2)cc1Br
Second: O=C(NCC1(O)CCOCC1)c1ccc(F)cc1
The “Percent Effect” value of the first is lower: -13.19% for the first, 96.45% for the second.

Compared with COC(=O)c1ccc(C(=O)NCC2(O)CCOCC2)cc1, COCCN1Cc2ccccc2C2(CCN(C(=O)c3ccco3)CC2)C1 is lower in “Percent Effect” value: 130.4% for the first, 91.37% for the second.

First: O=C(O)C(F)(F)F.O=C(O)C(F)(F)F.O=C(O)c1cc2c(nc1N1CCOCC1)CCN(C1CCOC1)CC2 (configuration not stated)
Second: Cc1cccc(NC(=O)NC2CCN(C3CCOC3)CC2)c1 (configuration not stated)
The “Percent Effect” value of the first is higher: -7.215% for the first, -12.46% for the second.

First: Cc1ccnc2c1NC(=O)CN2C(=O)CCC(F)(F)F
Second: NS(=O)(=O)N1CCc2ccc(NC(=O)CC(F)(F)F)cc21
The “Percent Effect” value of the first is higher: -8.698% for the first, -10.92% for the second.

First: O=C(OC1CCC1)c1ncccc1OCC(F)(F)F
Second: COCC1CN(C(=O)Cc2cccc(F)c2)Cc2ccnn2C1.O=C(O)C(F)(F)F (configuration not stated)
The “Percent Effect” value of the first is lower: -10.44% for the first, 13.65% for the second.

First: CCCNCc1cc2c(C)cc(C)cc2n2c(=O)n(C)nc12
Second: COCCNCc1cc2c(C)cc(C)cc2n2c(=O)n(C)nc12
The “Percent Effect” value of the first is lower: -10.06% for the first, 88.13% for the second.

Compared with COCCCn1cnnc1CNC(=O)c1[nH]c2c(C)cc(C)cc2c1C, CCOCCCNCc1cc2c(C)cc(C)cc2n2c(=O)n(C)nc12 is higher in “Percent Effect” value: 0.2132% for the first, 119.1% for the second.

First: O=C1CCC2(CCCN(c3ncnc4[nH]cnc34)C2)CN1CCCO (configuration not stated)
Second: O=C(Nc1ccccc1)C1CCCN(c2cc(-n3cncn3)ncn2)C1 (configuration not stated)
The “Percent Effect” value of the first is lower: -3.767% for the first, -3.274% for the second.

First: CSCCC(=O)N1CCC(c2nnc(CN(C)CCO)n2C)CC1
Second: CCc1nc(CN(C)C(=O)CSC)no1
The “Percent Effect” value of the first is lower: 26.9% for the first, 99.89% for the second.

Compared with NS(=O)(=O)N1CCc2ccc(NC(=O)Cc3ccc(F)cc3)cc21, CCS(=O)(=O)N1CCCc2ccc(NC(=O)Cc3ccc(F)cc3)cc21 is lower in “Percent Effect” value: -5.162% for the first, -6.577% for the second.

First: CCS(=O)(=O)N1CCc2ccc(NC(=O)NC(C)(C)C)cc21
Second: CCS(=O)(=O)N1CCc2ccc(NC(=O)Nc3ccccc3C)cc21
The “Percent Effect” value of the first is lower: 107.2% for the first, 122.8% for the second.

Going from CCS(=O)(=O)N1CCc2ccc(NC(=O)Nc3cccc(F)c3)cc21 to CCS(=O)(=O)N1CCc2ccc(NC(=O)Nc3cccc(SC)c3)cc21, the “Percent Effect” value falls from 144.6% to 9.677%.

Compared with CCS(=O)(=O)N1CCc2ccc(NC(=O)NC3CCCCC3)cc21, CCS(=O)(=O)N1CCc2ccc(NC(=O)Nc3ccccc3)cc21 is higher in “Percent Effect” value: 108.5% for the first, 185.4% for the second.

Going from CCC(=O)N1CC[C@@H](c2ccc3ccccc3c2)[C@H](O)C1 to NS(=O)(=O)N1CCc2ccc(NC(=O)Cc3ccccc3F)cc21, the “Percent Effect” value falls from -8.5% to -18.89%.

Going from CC(NS(C)(=O)=O)C(=O)N(C)Cc1csc(-c2cccs2)n1 (configuration not stated) to CCS(=O)(=O)N1CCC2(CC1)CN(C(=O)N(C)C)Cc1ccccc12, the “Percent Effect” value falls from -6.188% to -41.7%.

Compared with O=S(=O)(N1CCCCC1)N1CCOC2(CCCC2)C1, Cn1cc(N2CCC3(CCN(S(=O)(=O)C4CC4)C3)C2=O)cn1 (configuration not stated) is lower in “Percent Effect” value: -3.647% for the first, -13.56% for the second.

Going from O=C(NC1CC1)NC(c1ccc(F)cc1)C1CC1 (configuration not stated) to Cc1ccc(C(=O)N2CC(C(N)=O)O[C@H](C)C2)c(F)c1 (some centres not stated), the “Percent Effect” value falls from -8.198% to -9.152%.

Compared with CN(CCN1CCN(c2ccccc2)CC1)C(=O)Nc1ccccn1, COCCN1Cc2ccccc2C2(CCN(C(=O)c3ccno3)CC2)C1 is higher in “Percent Effect” value: -17.55% for the first, 106.5% for the second.

Going from CC(C)Oc1ncccc1CNC(=O)c1ccco1 to O=C(c1ccco1)N1CCC2(CC1)C(=O)Nc1ccccc12, the “Percent Effect” value falls from 7.44% to -7.592%.

Going from N#CCCN(Cc1ccco1)C(=O)CN1CCCC1c1cccs1 (configuration not stated) to COCCN1CC2(CCN(Cc3ccco3)CC2)c2ccccc21, the “Percent Effect” value falls from -7.66% to -16.07%.

First: CC(C)c1nc(CN(C)C(=O)Cn2nc3ccccc3n2)no1
Second: CN(Cc1noc(-c2ccccc2)n1)C(=O)CSc1nnc(N)s1
The “Percent Effect” value of the first is lower: -13.5% for the first, 121.6% for the second.

Going from COc1ccc(CN(C)C(=O)CSc2nnc(N)s2)c(OC)c1OC to CCn1ccc(CN(C)C(=O)CSc2nnc(N)s2)n1, the “Percent Effect” value rises from 2.435% to 5.02%.

Going from CCc1noc(CN(C)C(=O)COc2cc(Cl)cc(Cl)c2)n1 to O=C(c1ccc2cccnc2n1)N(Cc1ccsc1)CC1CCCO1 (configuration not stated), the “Percent Effect” value falls from -5.267% to -29.46%.

Compared with CCCC(C)CS(=O)(=O)NCCc1csc(N2CCCC2)n1 (configuration not stated), COCCN1Cc2ccccc2C2(CCN(S(C)(=O)=O)CC2)C1 is higher in “Percent Effect” value: 5.842% for the first, 109.9% for the second.

Going from CN(C)c1ccnc(-c2ccnc3c2ccn3C)n1 to Cc1[nH]c2c(C)ccc(C)c2c1CC(=O)NCCCNc1cccnc1, the “Percent Effect” value falls from -3.285% to -12.73%.

Going from COCCN1CCC2(CC1)CC1(CCN(S(C)(=O)=O)CC1)N(C)C2=O.O=C(O)C(F)(F)F to O=C(c1ccno1)N1CCC2(CC1)C(=O)Nc1ccccc12, the “Percent Effect” value rises from -9.423% to 0.1339%.
